The text below walks through data of PubChem BioAssay.

The list shows a part of the results. Activity calls are given as the source filed them. Unless noted, how the calls were made is not given here.

The nature of assay [1]: Brca1-Bard1 BiLC signal decrease – luminescence, single concentration, counter-screen for Mdm2/MdmX interaction inhibitor project, confirmation (AID 504668). The note with it: Brca1/Bard1 bimolecular luciferase complementation counterscreen, at 8 µM, stronger effect = higher value.
The nature of assay [2]: lowers stimulated NF-kB luciferase signal in Jurkat – cell-based, luminescence, single concentration, T-cell NF-kB inhibitor project, confirmation (AID 435020;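 active means inhibition reaching about 45% at 4 µM in either replicate, limit read from the data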;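 further: plate controls were PMA/ionomycin stimulated DMSO wells for no effect and unstimulated DMSO wells for full effect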). The note with it: PMA/ionomycin-induced, 16 h, at 4 µM, stronger effect = higher value.
Assay [3] addresses Tumor necrosis factor receptor superfamily member 10B (Homo sapiens) (UniProt O14763). Briefly: viability loss of caspase-8 NB7 cells with TRAIL – with/without TRAIL, luminescence panel, confirmation (AID 651596; in the data active means activity above about 50%). The note with it: NB7 neuroblastoma + caspase-8, TRAIL sensitization, NB7 Caspase-8, with TRAIL, mean of runs, at 10 µM, stronger effect = higher value.
Test in assay [4]: as above
As to conditions: NB7 neuroblastoma + caspase-8, without TRAIL, NB7 Caspase-8, without TRAIL, mean of runs, at 10 µM.

Assay [5] is described as follows: PERK-eIF2a-CHOP pathway stimulators, retested – cell-based, CHO-CHOP luciferase reporter, single concentration, confirmation (AID 463112; in the data active means activation above about 33%;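 further: 0% = DMSO wells and 100% = tunicamycin 10 µg/mL wells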). The note with it: CHO-CHOP cells, CHOP-luciferase reporter luminescence; at 10 µM; stronger effect = higher value; percent of tunicamycin response, DMSO as zero.
Assay [6] is described as follows: apoptosome-driven caspase-3 activation blockers – biochemical, fluorescence, DEVD-Rh110, 20 µM, confirmation (AID 504614;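 active means mean inhibition of at least 40% at 20 µM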;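 further: plate controls were DMSO wells for no effect and DEVD-CHO caspase inhibitor control wells for full effect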). As to conditions: reconstituted apoptosome, caspase-3 DEVD-Rh110 fluorescence; at 20 µM; stronger effect = higher value.
Assay [7] is described as follows: detection-step artefacts after completed caspase reaction – biochemical, fluorescence, Rh110, 20 µM, artefact control for Apaf-1 inhibitor project, confirmation (AID 504615;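 active means signal rise of 40% or more at 20 µM, treated as a fluorescence artifact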). As to conditions: quenched caspase reaction, at 20 µM, stronger effect = higher value.
Assay [8] concerns the target Protein Mdm4 (Homo sapiens) + E3 ubiquitin-protein ligase Mdm2 (Homo sapiens) (UniProt O15151+Q00987). Nature of the assay: human Mdm2/MdmX binding disruption – cell-based, luminescence, single concentration, set 2, confirmation (AID 504601;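 active means mean inhibition of the luminescence signal across two replicates at or above 26 percent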). The note with it: SaOS-2 split-luciferase Mdm2/MdmX complementation, at 8 µM, stronger effect = higher value.
Assay [9] can be described thus: HIF-2a driven luciferase blockers, single dose – luminescence, 786-0 RCC cells, confirmation (AID 651580;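 active means mean inhibition across four replicates of at least 40 percent at the single tested concentration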). The note with it: HIF-2a luciferase reporter luminescence, overnight, at 18.8 µM, stronger effect = higher value. For orientation: Reporter assays use an easily measured gene product as a stand-in for the process of interest.
The nature of assay [10]: HIF-1a luciferase reporter signal reduction – MiaPaCa-2 cells, single concentration, counter-screen for HIF-2a inhibitor project, confirmation (AID 651589;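 active means mean inhibition of the reporter signal across four replicates at the single tested dose of 50% or more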). The note with it: MiaPaCa-2 HIF-1a luciferase reporter, desferoxamine, overnight; at 18.8 µM; stronger effect = higher value.
A short description of assay [11]: inhibition of PEG-3 promoter luciferase signal – cell-based, HeLa, luciferase reporter, single concentration, confirmation (AID 602417;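 active means at 20 µM dose, 40% or more inhibition averaged across four replicates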). As to conditions: HeLa PEG-Prom luciferase reporter, luminescence, overnight; at 20 µM; stronger effect = higher value.
Assay [12] deals with PEG-3 (UniProt Q6IN02). Briefly: inhibition of PEG-3 promoter-driven reporter – cell-based, HeLa, luciferase, CREF/GAPDH counter-screen panel, dose response (AID 624167). As to conditions: HeLa PEG-Prom luciferase reporter, overnight, CREF/GAPDH counter-screens; run 1, dose range 1, at 100 µM (top of the series).
In assay [13] the target is PEG-3 (UniProt Q6IN02). The description is as above. The note with it: HeLa PEG-Prom luciferase reporter, overnight, CREF/GAPDH counter-screens; run 2, dose range 1, at 100 µM (top of the series).

Tumor necrosis factor receptor superfamily member 10B (Homo sapiens), sequence (O14763 whole entry, looked up): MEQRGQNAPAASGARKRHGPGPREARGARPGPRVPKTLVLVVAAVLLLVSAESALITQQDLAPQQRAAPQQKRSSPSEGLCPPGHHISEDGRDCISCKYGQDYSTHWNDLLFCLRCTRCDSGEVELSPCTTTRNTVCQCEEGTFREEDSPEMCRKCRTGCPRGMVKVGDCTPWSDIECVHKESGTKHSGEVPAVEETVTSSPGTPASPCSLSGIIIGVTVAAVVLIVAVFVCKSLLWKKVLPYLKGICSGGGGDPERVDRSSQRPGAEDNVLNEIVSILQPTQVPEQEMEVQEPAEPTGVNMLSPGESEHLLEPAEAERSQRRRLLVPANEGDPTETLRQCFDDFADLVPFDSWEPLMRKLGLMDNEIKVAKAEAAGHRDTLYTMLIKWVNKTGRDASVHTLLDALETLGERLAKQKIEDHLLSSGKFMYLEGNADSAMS
PEG-3, sequence (Q6IN02 whole entry, looked up): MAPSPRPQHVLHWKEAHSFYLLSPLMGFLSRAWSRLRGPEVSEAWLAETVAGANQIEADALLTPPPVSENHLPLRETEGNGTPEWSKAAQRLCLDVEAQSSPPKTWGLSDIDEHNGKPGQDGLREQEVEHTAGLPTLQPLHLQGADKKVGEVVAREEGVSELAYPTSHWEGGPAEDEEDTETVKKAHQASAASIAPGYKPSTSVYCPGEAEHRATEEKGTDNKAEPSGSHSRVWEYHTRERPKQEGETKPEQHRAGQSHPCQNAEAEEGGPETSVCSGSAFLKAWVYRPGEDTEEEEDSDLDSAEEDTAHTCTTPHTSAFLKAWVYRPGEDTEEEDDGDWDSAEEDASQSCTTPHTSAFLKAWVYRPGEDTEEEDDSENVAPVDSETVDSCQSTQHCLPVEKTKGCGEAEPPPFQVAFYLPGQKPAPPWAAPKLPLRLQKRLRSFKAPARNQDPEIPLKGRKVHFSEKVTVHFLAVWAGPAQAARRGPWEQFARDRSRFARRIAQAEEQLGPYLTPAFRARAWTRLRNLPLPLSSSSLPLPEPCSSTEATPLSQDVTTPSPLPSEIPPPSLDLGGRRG
Protein Mdm4 (Homo sapiens) + E3 ubiquitin-protein ligase Mdm2 (Homo sapiens), sequence (O15151 whole entry, looked up): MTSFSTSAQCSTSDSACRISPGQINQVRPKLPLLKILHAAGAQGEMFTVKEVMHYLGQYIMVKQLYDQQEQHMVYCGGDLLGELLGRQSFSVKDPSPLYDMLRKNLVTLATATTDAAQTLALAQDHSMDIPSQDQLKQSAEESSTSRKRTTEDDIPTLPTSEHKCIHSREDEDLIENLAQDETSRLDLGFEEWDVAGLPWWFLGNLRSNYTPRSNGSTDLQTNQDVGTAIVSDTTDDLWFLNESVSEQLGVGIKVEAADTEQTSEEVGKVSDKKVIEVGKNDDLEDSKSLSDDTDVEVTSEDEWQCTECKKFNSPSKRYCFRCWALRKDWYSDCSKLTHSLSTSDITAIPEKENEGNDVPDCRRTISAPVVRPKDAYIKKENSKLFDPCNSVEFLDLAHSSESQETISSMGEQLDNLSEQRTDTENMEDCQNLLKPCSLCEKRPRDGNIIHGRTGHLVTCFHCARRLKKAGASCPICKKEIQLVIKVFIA
Protein Mdm4 (Homo sapiens) + E3 ubiquitin-protein ligase Mdm2 (Homo sapiens), sequence (Q00987 whole entry, looked up): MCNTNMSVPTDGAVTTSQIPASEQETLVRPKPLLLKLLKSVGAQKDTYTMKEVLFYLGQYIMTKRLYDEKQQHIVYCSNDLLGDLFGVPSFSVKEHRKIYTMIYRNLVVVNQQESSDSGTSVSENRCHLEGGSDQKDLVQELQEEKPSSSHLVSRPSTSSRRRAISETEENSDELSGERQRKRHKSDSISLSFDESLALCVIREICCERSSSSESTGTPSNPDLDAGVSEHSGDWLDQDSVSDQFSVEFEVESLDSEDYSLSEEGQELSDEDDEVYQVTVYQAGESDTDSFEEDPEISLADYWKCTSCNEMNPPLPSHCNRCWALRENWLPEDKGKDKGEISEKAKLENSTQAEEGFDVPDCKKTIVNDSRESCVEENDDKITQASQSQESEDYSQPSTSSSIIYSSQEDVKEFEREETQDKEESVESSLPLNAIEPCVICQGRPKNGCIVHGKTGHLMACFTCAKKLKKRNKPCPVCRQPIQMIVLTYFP

On to `CC(C)c1oc(=O)cc2c1[C@@H](O)[C@H]1OC(=O)[C@@]3(C)C[C@@H](O)[C@@H](O)[C@@]2(C)C13` (stereo not given in full), for which, in assay [1], the inhibition is 29.6% (active).

In the case of `COc1ccc2c(c1)/C(=C/c1cnc[nH]1)C(=O)N2`, the inhibition in assay [1] is 32.2% (active).

For the compound `Cc1cc(O)c2c(c1)C(=O)C13C(=C2O)C(=O)[C@H]2[C@@H](O)[C@@H]1[C@H]1[C@H](O)[C@@H]3C(=O)C3=C(O)c4c(O)cc(C)cc4C(=O)C312` (stereo not given in full), in assay [1], the inhibition is 29.6% (active).

Turning to `c1ccc2c(N3CCNCC3)nsc2c1`, in assay [1], the inhibition was 29.6% (active).

Take `N#CC(C#N)=NNc1ccc(-n2ccc(C(F)(F)F)n2)cc1`: in assay [1], the inhibition was 31.2% (active).

As for `CCOc1ccc(-c2cc(C)[n+](CCN(CC)CC)c(-c3ccc(OCC)cc3)c2)cc1`, the inhibition in assay [2] was 21.7% (inactive). For the same compound, the results for the activity in assay [3] and in assay [4] were 62.5% and 59.2%, respectively.

Take `CCOc1cccc(CNCCc2c(C)[nH]c3ccc(OC(F)(F)F)cc23)c1O`: in assay [1], the inhibition is 29.9% (active).

As for `O=C1NC(=O)N(CCc2ccc(F)cc2)C(=O)/C1=C/C=C/c1ccccc1`, the activation in assay [5] was 90.1% (active).

As to `C[C@]12CC[C@H](O)C[C@H]1CC[C@@H]1C2CC[C@]2(C)[C@@H](C3=CC(=O)OC3)[C@@H](O)C[C@]12O` (stereo not given in full), in [2], the inhibition was -17.1% (inactive).

Take `C/C=C(\C)C(=O)OC1C(C)=C2C(C1OC(=O)CCCCC)C(C)(OC(C)=O)CC(OC(=O)CCC)C1(O)C2OC(=O)C1(C)O` (stereo not given): the inhibition in assay [1] was 24.1% (active).

For `CCOC(=O)c1c(N)n(Cc2ccccc2)c2nc3ccccc3nc12`, the inhibition in assay [6] is 12.5% (inactive). Also, the activation (fluorescence interference) in assay [7] was 5.83% (inactive).

Turning to `CCCCCCCCCCCCn1ccc(=N)cc1`, the inhibition in [2] is 80.3% (active); in assay [8], 103% (active); in assay [6], 32% (inactive); in assay [9], 64% (active); in assay [10], 106% (active). Also, in assay [7], the activation (fluorescence interference) is 3.55% (inactive). Also, the activity in assay [3] was determined as 92.9%; in assay [4], 80%.

As for `Fc1ccc(C(OCCN2CCN(CCCc3ccccc3)CC2)c2ccc(F)cc2)cc1`, in assay [1], the inhibition is 30.4% (active).

Regarding `CCn1nc(/C=C/c2ccccc2)nc2c(=O)n(C)c(=O)nc1-2`, the inhibition in [1] is 24.6% (active).

With `COc1cc2c(cc1OC)-c1c(OC)c(OC)c(OC)c3ccnc(c13)C2=O`, the inhibition in assay [1] was 23.6% (active).

As for `CCOc1ccc(-c2cc(C)[n+](CCc3ccc(OC)c(OC)c3)c(-c3ccc(OCC)cc3)c2)cc1`, in assay [1], the inhibition is 35.8% (active).

Consider `COc1cc2c3cc1Oc1c(OC)c(OC)cc4c1[C@H](Cc1ccc(cc1)Oc1cc(ccc1O)C[C@H]3N(C)CC2)N(C)CC4`, for which, in assay [1], the inhibition was 29.8% (active).

As to `CN(C)c1ccc(-[n+]2c(-c3ccccc3)cc(-c3ccccc3)cc2-c2ccccc2)cc1`, the inhibition in assay [1] is 23.3% (active).

As to `CC(Cc1ccccc1)NCCC(c1ccccc1)c1ccccc1` (stereo not given), the inhibition in assay [6] is 12.8% (inactive); in assay [11], 87.6% (active); with PEG-3 [12], 98%; with PEG-3 [13] it was 98.9%. Moreover, in assay [7], the activation (fluorescence interference) is 7.45% (inactive).

As for `C[C@@H]1O[C@@H](O[C@H]2C[C@@H](O)[C@]3(CO)[C@@H]4C(CC[C@]3(O)C2)[C@@]2(O)CC[C@H](C3COC(=O)C3)[C@@]2(C)C[C@H]4O)[C@H](O)[C@H](O)[C@H]1O` (stereo not given in full), in assay [1], the inhibition was 24.4% (active).

As to `C[C@]12CC[C@H]3[C@@H](CC[C@]4(O)C[C@@H](O)CC[C@]34C=O)[C@@]1(O)CC[C@@H]2C1=CC(=O)OC1`, the inhibition in [1] was 28% (active).

By inhibition is commonly meant the drop in the measured response relative to a control, in per cent.
